Experimental data reported in PubChem BioAssay AID1159580 (chemical genetic matrix, 2015).
Hit rate of the full screen: of about 5,500 compounds, about 2,000 (36%) were called active. Not shown: some 18% with an inconclusive outcome. The list shows a part of the results. A number with no mark means an inactive call. No stated cut-off is given here; in the data, active means normalized growth mostly below about 0.91 (no sharp cut-off); inconclusive means no clear call, values can overlap the other calls; inactive means mostly above about 0.92.

Assay: chemical genetic growth profiling, strain panel (AID 1159580);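 further: tested at 20 µM; growth read once vehicle control cultures reached saturation at 30 °C; 1 = growth at the plate median or of vehicle wells; lower values mean less growth of the strain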
Conditions: S. cerevisiae deletion strains, growth OD

O=C(NCC1COc2ccccc2O1)c1ccc(Cl)cc1 (stereo unspecified)
normalized growth (locus YAR019C, strain CDC15, hits give low values): 0.956
normalized growth (locus YBL105C, strain PKC1, hits give low values): 0.952
normalized growth (locus YBR135W, strain CKS1, hits give low values): 0.935
normalized growth (locus YBR136W, strain MEC1, hits give low values): 0.957
normalized growth (locus YBR160W, strain CDC28, hits give low values): 0.959
normalized growth (locus YDL017W, strain CDC7, hits give low values): 0.944
normalized growth (locus YDL028C, strain MPS1, hits give low values): 0.951
normalized growth (locus YDL101C, strain DUN1, hits give low values): 0.98
normalized growth (locus YDL108W, strain KIN28, hits give low values): 0.951
normalized growth (locus YDL132W, strain cdc53, hits give low values): 0.936
normalized growth (locus YDL214C, strain PRR2, hits give low values): 0.837
normalized growth (locus YDR052C, strain DBF4, hits give low values): 0.973
normalized growth (locus YDR054C, strain cdc34, hits give low values): 0.933
normalized growth (locus YDR226W, strain ADK1, hits give low values): 0.949
normalized growth (locus YDR477W, strain SNF1, hits give low values): 0.734
normalized growth (locus YER123W, strain YCK3, hits give low values): 0.75
normalized growth (locus YER133W, strain GLC7, hits give low values): 0.463 (active)
normalized growth (locus YFL009W, strain cdc4, hits give low values): 0.942
normalized growth (locus YFL029C, strain CAK1, hits give low values): 0.933
normalized growth (locus YFR003C, strain YPI1, hits give low values): 0.956
normalized growth (locus YFR019W, strain FAB1, hits give low values): 0.745 (active)
normalized growth (locus YFR028C, strain CDC14, hits give low values): 0.942
normalized growth (locus YGR040W, strain KSS1, hits give low values): 0.692
normalized growth (locus YGR052W, strain FMP48, hits give low values): 0.899
normalized growth (locus YGR092W, strain DBF2, hits give low values): 0.753
normalized growth (locus YHR030C, strain SLT2, hits give low values): 0.638 (active)
normalized growth (locus YHR079C, strain IRE1, hits give low values): 0.759
normalized growth (locus YHR082C, strain KSP1, hits give low values): 0.88
normalized growth (locus YHR205W, strain SCH9, hits give low values): 0.901
normalized growth (locus YIL147C, strain SLN1, hits give low values): 0.929
normalized growth (locus YJL095W, strain BCK1, hits give low values): 0.586
normalized growth (locus YJL128C, strain PBS2, hits give low values): 0.948
normalized growth (locus YJL157C, strain FAR1, hits give low values): 0.84
normalized growth (locus YJR016C, strain ILV3, hits give low values): 0.936
normalized growth (locus YJR066W, strain TOR1 (second series), hits give low values): 0.561 (active)
normalized growth (locus YJR066W, strain TOR1, hits give low values): 0.714
normalized growth (locus YKL048C, strain ELM1, hits give low values): 0.895
normalized growth (locus YKL067W, strain YNK1, hits give low values): 0.842
normalized growth (locus YKL101W, strain HSL1, hits give low values): 0.92
normalized growth (locus YKL193C, strain SDS22, hits give low values): 0.933
normalized growth (locus YKL203C, strain TOR2, hits give low values): 0.708 (active)
normalized growth (locus YLR113W, strain HOG1, hits give low values): 0.935
normalized growth (locus YLR133W, strain CKI1, hits give low values): 0.88
normalized growth (locus YLR403W, strain SFP1, hits give low values): 0.699
normalized growth (locus YML070W, strain DAK1, hits give low values): 0.827
normalized growth (locus YMR001C, strain CDC5, hits give low values): 0.896
normalized growth (locus YMR205C, strain PFK2 (second series), hits give low values): 0.82
normalized growth (locus YMR277W, strain FCP1, hits give low values): 0.923
normalized growth (locus YNL006W, strain LST8, hits give low values): 0.929
normalized growth (locus YNL020C, strain ARK1, hits give low values): 0.86
normalized growth (locus YNL161W, strain CBK1, hits give low values): 0.958
normalized growth (locus YNL183C, strain NPR1, hits give low values): 0.796
normalized growth (locus YNL207W, strain RIO2, hits give low values): 0.91
normalized growth (locus YNL222W, strain SSU72, hits give low values): 0.948
normalized growth (locus YNL307C, strain MCK1 (second series), hits give low values): 0.872
normalized growth (locus YOL078W, strain AVO1, hits give low values): 0.93
normalized growth (locus YOL136C, strain PFK27, hits give low values): 0.802
normalized growth (locus YOR061W, strain CKA2, hits give low values): 0.886
normalized growth (locus YOR119C, strain RIO1, hits give low values): 0.723
normalized growth (locus YOR231W, strain MKK1, hits give low values): 0.771
normalized growth (locus YOR329C, strain SCD5, hits give low values): 0.938
normalized growth (locus YPL031C, strain PHO85, hits give low values): 0.662 (active)
normalized growth (locus YPL153C, strain RAD53, hits give low values): 0.649 (active)
normalized growth (locus YPL204W, strain HRR25, hits give low values): 0.682
normalized growth (locus YPL209C, strain IPL1, hits give low values): 0.952
normalized growth (locus YPL256C, strain CLN2, hits give low values): 0.867
normalized growth (locus YPR025C, strain CCL1, hits give low values): 0.951
normalized growth (locus YPR106W, strain ISR1, hits give low values): 0.968
normalized growth (locus YPR111W, strain DBF20, hits give low values): 0.962
normalized growth (strain NNK1, hits give low values): 0.958
normalized growth (strain TSCII, hits give low values): 0.92
